An excerpt weighted towards active compounds, which were near 9.8% of everything screened.
CBFb-RUNX1 inh: qHTS Assay for Compounds Blocking the Interaction Between CBF-beta and RUNX1 for the Treatment of Acute Myeloid Leukemia | Runt-related transcription factor 1 (Homo sapiens) + Core-binding factor subunit beta … | AlphaScreen CBFb-His/RUNX1-biotin binding, biochemical | Potency, µM (highest dose often 59.8 µM), for inactives: at the top dose activity, negative = inhibition, actives largely listed as inhibitors | 230,000 tested, under 10 active; further: % of control where 0% means no effect
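Bead-based AlphaScreen assay; binding partners His-tagged CBF-beta and biotinylated RUNX1 at 30 nM each. Compound exposure 15 min after a 20-min protein preincubation; bead step 90 min; all steps at room temperature.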
HPGD block: qHTS Assay for Inhibitors of HPGD (15-Hydroxyprostaglandin Dehydrogenase) | 15-hydroxyprostaglandin dehydrogenase [NAD(+)] (Homo sapiens), P15428 | purified HPGD, NADH fluorescence kinetic, PGE2 substrate | Potency, µM, inactives show top-dose activity change, negative = inhibition, usual class: inhibitors | actives 4.3% (n = 150,000) | AID 894, 2007; active means well fitted inhibition curve with a large enough effect, not every such curve was filed as active; inconclusive means small, poorly fitted or top-dose-only effect, or another doubt; inactive means no such curve, though single readings can be large or run the other way; further: potency means the concentration at half of the fitted maximal effect; on the % scale 0 is the no-effect control and ±100 the full control effect
Target sequence (P15428 whole entry, looked up): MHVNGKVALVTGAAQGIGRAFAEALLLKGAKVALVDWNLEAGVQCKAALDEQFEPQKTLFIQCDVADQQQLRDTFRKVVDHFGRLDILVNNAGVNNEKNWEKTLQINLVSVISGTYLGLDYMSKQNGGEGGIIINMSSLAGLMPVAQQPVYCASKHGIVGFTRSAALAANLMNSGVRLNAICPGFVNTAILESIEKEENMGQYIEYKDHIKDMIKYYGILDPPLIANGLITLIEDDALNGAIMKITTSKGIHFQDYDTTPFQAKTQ
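20 nM HPGD preincubated 15 min at room temperature with compound in 50 mM Tris-HCl pH 8, 0.01% Tween 20. Started with 1 mM NAD+ and 30 uM prostaglandin E2; NADH fluorescence (360/450 nm) read 5 times over 30-s intervals, last minus first.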
ALDH1A1 block: qHTS Assay for Inhibitors of Aldehyde Dehydrogenase 1 (ALDH1A1); Aldehyde dehydrogenase 1A1 (Homo sapiens), P00352; Purified ALDH1A1, NADH fluorescence, propionaldehyde substrate; Potency, µM (series often up to 75.3 µM), inactives show at the highest dose activity, negative = inhibition, actives largely listed as inhibitors; actives 7.3% (n = 220,000); active means well fitted inhibition curve with a large enough effect, not every such curve was filed as active; inconclusive means small, poorly fitted or top-dose-only effect, or another doubt; inactive means no such curve, though single readings can be large or run the other way;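 further: potency means the concentration at half of the fitted maximal effect; plate controls were no enzyme wells and a reference inhibitor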
Target sequence (P00352 whole entry, looked up): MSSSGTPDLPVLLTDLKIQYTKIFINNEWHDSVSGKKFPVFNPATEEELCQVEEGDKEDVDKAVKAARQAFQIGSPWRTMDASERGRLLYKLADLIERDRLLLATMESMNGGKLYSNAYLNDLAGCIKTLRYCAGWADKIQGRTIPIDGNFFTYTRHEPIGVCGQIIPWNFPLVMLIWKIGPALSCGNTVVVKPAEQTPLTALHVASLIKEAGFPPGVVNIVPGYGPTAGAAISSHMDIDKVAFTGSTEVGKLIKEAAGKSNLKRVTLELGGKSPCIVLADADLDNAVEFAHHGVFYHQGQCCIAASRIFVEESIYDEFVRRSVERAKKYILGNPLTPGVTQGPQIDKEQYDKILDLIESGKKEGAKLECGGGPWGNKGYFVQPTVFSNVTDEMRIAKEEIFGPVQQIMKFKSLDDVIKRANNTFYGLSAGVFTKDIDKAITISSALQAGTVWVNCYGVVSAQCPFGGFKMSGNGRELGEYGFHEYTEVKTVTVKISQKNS
JMJD2E inh: qHTS Assay for Inhibitors of Human Jumonji Domain Containing 2E (JMJD2E) | JMJD2E catalytic domain, FDH-coupled NADH fluorescence (FDH is formaldehyde dehydrogenase) | Lysine-specific demethylase 4E (Homo sapiens), B2RXH2 | actives 1.6% (n = 230,000) | Potency, µM (titrated, usually from 57.1 µM), inactives show top-dose activity change, negative = inhibition, hits mostly inhibitors; active means well fitted inhibition curve with a large enough effect, not every such curve was filed as active; inconclusive means small, poorly fitted or top-dose-only effect, or another doubt; inactive means no such curve, though single readings can be large or run the other way;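 further: potency means the concentration at half of the fitted maximal effect; 0% = wells with enzyme and -100% = buffer wells without enzyme; nearly all actives have a fitted effect of over 50% in size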
HttQ103 aggreg: qHTS Multiplex Assay to Identify Dual Action Probes in a Cell Model of Huntington: Aggregate Formation (GFP); PC12 HttQ103-GFP aggregates, Acumen cytometry, 40 h; actives 1.1% (n = 220,000); Potency, µM (titrated, usually from 46.1 µM), inactives show at the top dose activity change, negative = inhibition, hits mostly inhibitors; further: potency means the concentration at half of the fitted maximal effect; on the % scale 0 is the no-effect control and ±100 the full control effect; nearly all actives have a fitted effect of over 60% in size
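PC12 cells stably carrying ecdysone-inducible HTT exon 1 Q103–GFP were induced with tebufenozide (100 nM final) and treated with library compounds in titration. GFP aggregates in lysates were counted by laser scanning cytometry.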
HTT cytoprotect: qHTS Multiplex Assay to Identify Dual Action Probes in a Cell Model of Huntington: Cytoprotection (ATP); PC12 HTT-Q103 induced, cytoprotection, ATP luminescence, 40 h; Potency, µM (doses to about 56.4 µM), for the others: cytoprotection (ATP increase), hits mostly activators; actives 0.14% (n = 230,000); further: potency means the concentration at half of the fitted maximal effect; % of control where 0% means no effect; nearly all actives have a fitted effect of over 45% in size
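Huntington model: PC12 line, ecdysone-inducible HTTQ103 exon1–GFP, tebufenozide 100 nM. Test articles in a dose series. Endpoint luminescence from cellular ATP.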
Active calls of the source: *; u = inconclusive; x = no result given; ! = repeats disagree; [ ] = dose if it differs, or a comment. Unless noted, the call rests on the fitted dose curve; in most records, active means well fitted curve in the direction sought with a large enough effect; inconclusive means small, poorly fitted or top-dose-only effect, or another doubt; inactive means no such curve, though single readings can be large; an effect the other way counts as inactive or inconclusive.

SMILES	CBFb-RUNX1 inh	HPGD block	ALDH1A1 block	JMJD2E inh	HttQ103 aggreg	HTT cytoprotect
CCOC(=O)c1ccccc1NC(=O)c1ccccc1SC	18.7%	-10.5%	14.1µM*	-1.2%	-14.0%	-32.5%
COC(=O)c1sccc1NC(=S)N1CCC(C(N)=O)CC1	7.2%	x	-2.5%	5.6%	-10.7%	-4.5%
CC1(C)COCN1C(=O)c1ccc(Cl)c(Cl)c1	3.5%	x	8.6%	-7.2%	4.8%	-15.3%
Cc1cc(=O)n(CC=C(Cl)Cl)c2ccccc12	1.6%	7.94µM*	u	-18.2%	4.6%[9.22 µM]	-19.4%
Cc1cc(C)nc(SCc2cc(=O)c(OC(=O)c3cccc([N+](=O)[O-])c3)co2)n1	-0.8%	-3.7%	0.0562µM*	u	-5.5%	2.7%[10 µM]
COc1ccc(-c2ccc(SCC(=O)NCc3ccco3)nn2)cc1	4.0%	-16.4%	2.0%	-8.8%	15.4%	-50.7%
CCCn1nnc(NC(=S)NC(=O)c2ccc(-c3ccc(Br)cc3)o2)n1	-0.3%	x	x	-8.9%	22.5%[9.22 µM]	-31.6%[10 µM]
O=C(CC1C(=O)NCCN1Cc1cccc(Oc2ccccc2)c1)NCCc1ccncc1 (centres undefined)	-2.6%	x	3.1%	-9.8%	1.4%[9.22 µM]	25.1%[10 µM]
CCOC(=O)Cc1csc(NC(=S)NC(=O)c2ccc(C)cc2)n1	-4.4%	x	39.8µM*	-7.0%	7.5%	-62.3%[10 µM]
CC(=O)C1=C(C)NC(SCC(N)=O)=C(C#N)C1c1sccc1C (centres undefined)	1.4%	u	u	u	-0.9%	-44.1%
O=C(CCl)Nc1cc(SCC(O)CO)cc([N+](=O)[O-])c1 (centres undefined)	-1.6%	x	-1.8%	-1.7%	2.82µM*	-78.1%[10 µM]
CCn1c(=O)c2cc(C(=O)N(C)c3ccc(OC)cc3OC)sc2c2ccccc21	-11.8%	x	-4.3%	-2.3%	2.5%[9.22 µM]	-4.3%[10 µM]
CCc1cc(C(=O)N2CCCC(CNS(=O)(=O)c3cccs3)C2)n(C)n1 (centres undefined)	-1.6%	x	5.01µM*	-4.0%	-11.7%[9.22 µM]	-6.6%[10 µM]
COc1c(Cl)cc(C(=O)Nc2ccccc2C(=O)O)cc1Cl	-3.2%	14.1µM*	12.6µM*	-1.5%	u	-27.8%
Cc1ccc(Cn2c(SCCN3CCCCC3)nc3c2c(=O)[nH]c(=O)n3C)cc1	1.0%	28.2µM*	u	-6.4%	-22.4%	-6.7%[10 µM]
CC(=O)c1ccc(N2CCN(C(=O)C3CCCN(S(=O)(=O)c4c(C)[nH]c(=O)[nH]c4=O)C3)CC2)cc1 (centres undefined)	3.3%	x	1.8%	-8.8%	7.1%	-24.0%
O=C(C[N+]1(CC#Cc2ccccc2)CCOCC1)c1ccccc1	0.8%	x	4.47µM*	-2.7%	10.7%	4.1%
COc1cccc(-c2cc(C(=O)N3C(C)CCCC3C)no2)c1 (centres undefined)	0.0%	8.91µM*	u	-10.4%	u	4.6%[10 µM]
CN(C)S(=O)(=O)c1cccc(NC(=O)c2cc(-c3cccs3)nn2-c2ccccc2)c1	8.3%	u	22.4µM*	0.7%	-10.4%	-2.6%[0.074 µM]
CCC(Sc1ccc2nnc(CCNS(=O)(=O)c3ccc(OC)cc3)n2n1)C(=O)OC (centres undefined)	u	x	u	-6.9%	-1.2%	u
COc1cccc(OCC(Cn2c(C)nc3ccccc32)OC(C)=O)c1 (centres undefined)	-0.8%	x	-4.1%	-0.8%	-1.9%[9.22 µM]	-30.0%
CSc1ccc(Cl)c(C(=O)Nc2ccc(C)cn2)c1	4.6%	x	-7.5%	u	11.7%[9.22 µM]	-66.3%
CC(C)C(=O)Nc1cccc(C(=O)Nc2nnc(C(C)(C)C)s2)c1	1.7%	-5.2%	-3.6%	-0.3%	22.6%	-0.6%
COc1ccc(NC(=O)C2C(c3ccccc3)C2(Cl)Cl)cc1 (centres undefined)	4.0%	x	1.3%	8.4%	2.5%[9.22 µM]	2.7%[10 µM]
Cc1ccc(NC2c3ncccc3C(=O)N2Cc2cccs2)cc1C (centres undefined)	2.5%	x	u	u	8.8%	x
SMILES	CBFb-RUNX1 inh	HPGD block	ALDH1A1 block	JMJD2E inh	HttQ103 aggreg	HTT cytoprotect
CCOc1ccc(N2C(=O)CC(NC3CCCCNC3=O)C2=O)cc1 (centres undefined)	1.2%	-2.8%	20µM*	8.1%	-9.4%	-3.5%[1.9 µM]
CCN(CC)S(=O)(=O)c1ccc(N/N=C(\C)c2ccc(OC)cc2O)nc1	-14.8%	x	x	31.6µM*	-23.8%[9.22 µM]	-64.8%[10 µM]
CCn1c(C)c(C(C)=O)cc(C#N)c1=O	0.8%	x	-0.6%	-26.2%	-9.2%[9.22 µM]	-8.5%
c1ccc(C(c2ccccc2)N2CCC3(CCNCC3)CC2)cc1	x	-9.1%	0.7%	x	x	5.5%
Cc1ccc(C2=NN(C(=O)CCC(=O)O)C(c3cccs3)C2)cc1 (centres undefined)	12.5%	x	x	-5.2%	17.5%[9.22 µM]	20.8%[10 µM]
CCN1C(=O)N/C(=C/c2ccc(C)o2)C1=O	-14.4%	-22.9%	15µM*	-29.2%	u	-22.7%[10 µM]
Cc1ccc(NC(=O)N2CCC(c3nc4c(nnn4Cc4cccc(Cl)c4)c(=O)[nH]3)CC2)cc1	-14.3%	2µM*	-16.9%	-4.7%	-2.6%	-18.5%
CN(C)c1ccc(-c2cc([C@H]3[C@@H]4C=CCC[C@@]4(C)C(=O)N3Cc3ccccc3)ccc2F)cc1	u	x	x	u	-2.4%[9.22 µM]	-6.1%[10 µM]
COC(=O)c1ccccc1NC(=O)Cc1nc(-c2ccccc2)sc1-c1ccc(C)cc1	0.1%	-23.7%	10µM*	1.3%	u	-2.7%[10 µM]
Cc1ccccc1C(=O)NC(=S)NCCc1ccccc1	17.7%	-7.4%	11.2µM*	-1.2%	5.5%	1.3%[10 µM]
Cc1cccc2cc(CN(Cc3ccc(F)cc3)Cc3nnnn3C3CCCC3)c(=O)[nH]c12	2.5%	6.9%	14.1µM*	u	2.3%	-29.2%
CCOc1cc(CNc2cccc3ccccc23)cc(Br)c1OCC(=O)NC(C)(C)C	-6.4%	-18.7%	u	u	-29.5%	-6.6%
Cc1ccc(S(=O)(=O)NNC(=O)c2cnn(-c3ccccc3)c2-n2cccc2)cc1	-7.3%	-4.8%	0.178µM*	-4.3%	13.2%	-23.2%
Cc1ccc(O)c(C(=O)c2cnc3onc(-c4ccc(F)cc4)c3c2)c1	-10.4%	12.6µM*	14.1µM*	3.5%	-5.4%	x
OCc1nc2ccccc2n1CCCOc1ccc(Br)cc1	4.3%	-7.9%	17.3%	-3.2%	-15.1%	-10.7%
COC(=O)C1=C(C)N(CCc2cc(OC)c(OC)c(OC)c2)C(=O)N[C@H]1c1ccc(Br)cc1	-9.8%	-2.2%	-0.1%	4.9%	4.5%	u
Cc1cccc(-c2noc(CN(C(=O)c3c(-c4ccccc4Cl)noc3C)C(C)C)n2)c1	3.4%	-12.4%	8.3%	2.0%	u	0.2%
O=C(CSc1nncs1)Nc1cc(-c2ccccc2)nn1-c1ccccc1	0.7%	-4.3%	6.2%	3.5%	8.2%	10.8%[10 µM]
CC(=O)Nc1c(I)c(C(=O)N[C@H]2[C@@H](O)[C@H](O)[C@H](CO)O[C@@H]2O)c(I)c(N(C)C(C)=O)c1I	-14.3%[21.7 µM]	0.6%	10.9%[20.9 µM]	1.9%[25.5 µM]	17.4%[20.6 µM]	4.1%[40.3 µM]

Compound activity (PubChem)
